FMDV antiviral: foot and mouth disease virus antiviral activity; FMDV antiviral cell-based qHTS; Potency, µM (series often up to 57.9 µM), inactives show top-dose activity change, negative = inhibition, actives largely listed as inhibitors; hit rate 1.2% among 410,000; calls by dose curve; tested in HEK293T cells; note: read-out not given here; nearly all actives have a fitted effect of over 45% in size
Vaccinia Venus: vaccinia inhibition (Venus reporter); Vaccinia virus Venus reporter expression, fluorescence; Potency, µM (series often up to 36.5 µM), inactives show at the top dose activity change, negative = inhibition, most hits filed as inhibitors; hit rate 0.46% among 330,000; AID 720580; calls by dose curve; tested in A549 cells; note: nearly all actives have a fitted effect of over 30% in size
LASV entry inh: blocks Lassa virus binding to or entry into cells; Lassa virus pseudotype entry inhibition, cell reporter; Potency, µM (series often up to 37.9 µM), for the others: at the top dose activity change, negative = inhibition, most hits filed as inhibitors; hit rate 1.2% among 300,000; AID 540256; calls by dose curve; tested in HEK293 cells; note: nearly all actives have a fitted effect of over 50% in size
VACV mCherry inh: vaccinia inhibition (mCherry reporter) | Vaccinia virus mCherry reporter infection, fluorescence | Potency, µM (highest dose often 36.5 µM), inactives show at the top dose activity change, negative = inhibition, actives largely listed as inhibitors | hit rate 0.63% among 310,000 | AID 720579; calls by dose curve; tested in A549 cells; note: nearly all actives have a fitted effect of over 35% in size
MARV entry inh: Marburg virus entry inhibition; Marburg virus pseudotyped entry inhibition, cell reporter; Potency, µM (series often up to 37.8 µM), for the others: at the top dose activity change, negative = inhibition, hits mostly inhibitors; hit rate 1.8% among 300,000; AID 540276; calls by dose curve; tested in HEK293 cells
Sm TGR block: blocks Schistosoma mansoni thioredoxin glutathione reductase; Q962Y6; hit rate 3% among 360,000; Potency, µM (series often up to 114 µM), inactives show top-dose activity change, negative = inhibition, actives largely listed as inhibitors; AID 485364; purified TGR, DTNB reduction, TNB absorbance 405 nm; active = well fitted inhibition curve with a large enough effect; inconclusive = small, poorly fitted or top-dose-only effect; inactive = no such curve, though single readings can be large or run the other way; note: nearly all actives have a fitted effect of over 60% in size
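TGR 20 nM + NADPH 100 uM (dispensed conc.), cpd preinc 15 min RT; start with NADPH (500 uM addition) then DTNB (15 mM addition). Kinetic TNB absorbance, 405 nm filter. Four-parameter Hill fit across titration.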
Active calls of the source: *; i = inactive; ? = inconclusive; . = no result given; [ ] = remark or other dose. Only some compounds are listed: those with a hit (about 5.4% of all), similar ones and a draw of the others. % is set by controls: 0 for no effect and ±100 for the full control effect; potency is the fitted concentration of half-maximal effect.

SMILES	FMDV antiviral	Vaccinia Venus	LASV entry inh	VACV mCherry inh	MARV entry inh	Sm TGR block
CCOC(=O)c1nnc2c(-c3ccc(Cl)cc3)c(C)nn2c1N	-17%	-3%	?	-7%	16%[46.1 µM]	-1%
COc1ccc(NC(=O)C2=C(C)Nc3nc(SCc4ccccc4C)nn3C2c2cc(OC)c(O)c(OC)c2)cc1 (stereo unspecified)	-2%	-2%	-12%[46.1 µM]	-3%	14%[46.1 µM]	-2%
CCOc1cccc(C2CC(=O)Nc3cc4c(cc32)OCCO4)c1 (stereo unspecified)	0%	-22%[7.34 µM]	?	-19%[7.34 µM]	2.2µM*	7%
COc1ccc(OCC(O)CN2CCC(CN3C(=O)c4cccc5cccc(c45)C3=O)CC2)cc1 (stereo unspecified)	-16%	-23%	?	?	4.5µM*	-3%
COc1ccc(NC(=O)c2c(NCc3ccc(C)o3)sc3c2CCC(C)C3)c(OC)c1 (stereo unspecified)	7%	-9%	-18%[46.1 µM]	-17%	.	28µM*
COc1ccc(OC)c(C2=NOC(C(=O)NCc3ccco3)C2)c1 (stereo unspecified)	7%	.	-25%	.	-13%	35µM*
CCCCN(CCCC)S(=O)(=O)c1ccc(C(=O)Nc2sc3c(c2C(N)=O)CCN(CC)C3)cc1	-19%	-13%	-3%[46.1 µM]	-14%	.	5%
CC(=O)Nc1ccc(C(=O)CCl)cc1	28µM*	-21%	.	-8%	3%	13µM*
Cc1ccc(CNC(=O)Cn2ccc3ccccc3c2=O)o1	-19%	-13%	-7%	-14%	3%	32µM*
C1=Cc2ccccc2/C1=C\c1cccc(/C=C2\C=Cc3ccccc32)c1	.	-20%	.	-3%	.	.
CC1CCN(c2ccc3c(c2)S(=O)(=O)c2cccc(C(=O)NC[C@@H]4CCCO4)c2C3=O)CC1	17%	-16%	.	i	.	.
Cc1cccc(CNC(=O)c2cnn(-c3nccc(-c4cccs4)n3)c2C(C)C)n1	?	-13%	.	-23%	.	.
CCn1cc(S(=O)(=O)c2ccccc2)c(=O)c2cc(F)c(N3CCCCCC3)cc21	-21%	-21%	-18%[46.1 µM]	-19%	.	-1%
COC(=O)c1cn(NC(=O)c2cc([N+](=O)[O-])ccc2F)c(=O)c2ccccc12	32µM*	-23%	?	-26%	?	6%
O=C(NNc1ccc([N+](=O)[O-])cc1[N+](=O)[O-])c1ccco1	20µM*	-23%	?	?	?	-33%
O=C(NCc1ccccc1)C(=O)Nc1ccc2nc3n(c(=O)c2c1)CCCCC3	-1%	1%	17%[46.1 µM]	10%	?	-2%
COc1cccc(/C=N/n2c(SC)nnc2-c2ccccc2)c1O	-23%	?	?	.	?	-3%
Cc1cccc2sc(NNC(=O)c3ccc(S(=O)(=O)N4CC(C)CC(C)C4)cc3)nc12 (stereo unspecified)	?	?	?	28µM*	?	-15%
COc1cc(C)ccc1OCCSc1nc2ccc(NC(C)=O)cc2s1	19%	-23%	0%[46.1 µM]	-2%	-15%[46.1 µM]	-5%
CCn1c(SCC(=O)NCc2ccco2)nnc1-c1ccncc1	.	.	.	.	.	-5%
O=C(CSc1nnc(-c2ccncc2)n1Cc1ccco1)N1c2ccccc2Sc2ccc(Cl)cc21	-26%	14%	-26%	.	?	45µM*
O=C(/C=C/c1ccc2c(c1)OCO2)Nc1nc(-c2ccccc2)cs1	14µM*	?	-27%	?	?	-19%
O=C(CSc1nc2ccccc2c(=O)n1Cc1ccco1)NCc1ccco1	.	-8%	-8%	i	-27%	40µM*
O=[N+]([O-])c1cc(Cl)cc(/C=N\Nc2ccccn2)c1O	-29%	?	?	2.2µM*	?	8%
CC1=C(c2ccc(C(C)C)cc2)S(=O)(=O)NC1=NCc1ccccc1Br	23%	-19%	-2%[46.1 µM]	-21%	?	-3%
SMILES	FMDV antiviral	Vaccinia Venus	LASV entry inh	VACV mCherry inh	MARV entry inh	Sm TGR block
COCc1c(C#N)c(NCc2cc(OC)c(OC)c(OC)c2)nc(C)c1[N+](=O)[O-]	14µM*	-21%	?	-1%	?	-1%
C/C(=N\Nc1ccc(Cl)cc1)c1c(O)cc(C)oc1=O	30%	1%	-6%[46.1 µM]	-14%	?	22µM*
O=C(NCc1ccccc1Cl)c1cccc2c1C(=O)c1ccc(-c3ccc(OC(F)(F)F)cc3)cc1S2(=O)=O	-5%	10µM*	.	?	.	.
COc1cccc(C2=NN(S(C)(=O)=O)C(c3cn(-c4ccccc4)nc3-c3cccs3)C2)c1 (stereo unspecified)	30%	-11%	18%[46.1 µM]	-4%	-24%[46.1 µM]	-11%
CCOC(=O)Cn1c(CN(C)Cc2ccccc2)nc2c1c(=O)n(C)c(=O)n2C	14µM*	.	1%	.	-11%	.
C#CCN1C(=O)[C@]2(O[C@H](C)CC3=CCCC32)c2c(Br)cccc21 (stereo partly specified)	.	.	?	.	-15%[14.2 µM]	.
COC(=O)c1c(NC(=O)/C(C#N)=C/c2ccc(OC)cc2)sc2c1CCC2	-8%	14%	15%[46.1 µM]	-5%	.	-1%
CCOC(=O)[C@H]1[C@H]2COc3cc(OC)ccc3[C@@H]2N2C(=O)CN(Cc3ccco3)C(=O)[C@@]12C	-4%	-11%	.	i	.	18µM*
Cc1cccc2cc(CN(Cc3ccccc3)C(=S)NCCCN(C)C)c(=O)[nH]c12	-13%	-7%	-27%[46.1 µM]	i	4µM*	-17%
COCCCCC(=NOCCN)c1ccc(C(F)(F)F)cc1	-14%	.	.	.	?	.
O=C(NCc1cccnc1)/C(=C/c1ccc(-c2cccc(Cl)c2)o1)S(=O)(=O)c1ccccc1	?	-17%	12%	-10%	?	?
COC(=O)C1=C(C(=O)OC)[C@@H]2N(C)c3ccccc3[C@@]23C[C@@H](CO)N(C(=O)c2ccc(Br)cc2)C3=N1	.	.	.	.	-34%[14.2 µM]	.
O=C(c1cccc(Cl)c1)N1CCN(c2ccccn2)CC1	4%	-12%	-10%	-16%	20%	-5%
CC(C)(C)NCC(=Cc1ccccc1)C(=O)c1ccccc1	8.9µM*	?	7.1µM*	10µM*	7.9µM*	.
CCOC(=O)c1ccccc1NS(=O)(=O)c1ccc(N2CCCCS2(=O)=O)cc1	-15%	-11%	-17%[46.1 µM]	-11%	.	9%
CCOc1cc(/C=C2\COc3ccccc3C2=O)cc(Br)c1OCC(=O)N(C)C	10µM*	?	?	?	?	11µM*
COc1ccc(/C=C/c2c([N+](=O)[O-])c(=O)n(C)c(=O)n2C)c(OC)c1	?	-13%	.	-15%	-5%[46.1 µM]	1%
CC1(C)Cc2c(C#N)c(OCC(=O)c3ccc(Cl)cc3)nc(-c3ccoc3)c2CO1	-5%	0%	15%	.	23%	40µM*
CCOc1ccc(OC(=O)c2c(-c3ccccc3Cl)noc2C)cc1	40µM*	-20%	-12%[46.1 µM]	-13%	.	12%
CC1=CC(=Nc2c(C)n(C)n(-c3ccccc3)c2=O)C=CC1=O	.	.	.	.	.	2.8µM*
CCOC(=O)c1ccc(NC(=O)c2ccc(CN3CCOCC3)cc2)cc1	25µM*	?	?	?	?	0%

Source: PubChem
